Test results from PubChem BioAssay AID887 (National Center for Advancing Translational Sciences (NCATS), 2007).
“And” between values parts separate entries of the source, which are not always exact repeats. Equal values may be shown once. Out of some 74,000 compounds screened, about 1,100 (1.5%) were called active. About 5% were inconclusive and are not listed. The call rests on the fitted dose curve; in most records, active means well fitted inhibition curve with a large enough effect; inconclusive means small, poorly fitted or top-dose-only effect; inactive means no such curve, though single readings can be large or run the other way. Shown is part of a subset that was picked to be rich in actives.

biological target: Polyunsaturated fatty acid lipoxygenase ALOX15 (Homo sapiens) (UniProt P16050); assay: qHTS Assay for Inhibitors of 15-hLO (15-human lipoxygenase); conditions: purified 15hLO-1, xylenol orange hydroperoxide absorbance; series mostly up to 57.1 µM; activity change, negative = inhibition: at the top concentration; further: nearly all actives have a fitted effect of over 55% in size
From the text: Assay Overview: NIH Molecular Libraries Screening Centers Network [MLSCN] NIH Chemical Genomics Center [NCGC] MLSCN Grant: MH081283-01A1 PI Name: Holman, T.R., University of California, Santa Cruz Human lipoxygenase 15hLO-1 is a member of the closely related lipoxygenase family of enzymes which catalyze the site-specific oxidation of arachidonic acid to various hormone precursor molecules and as such is a candidate for drug development in a variety of disease areas, such as cancer and inflammation. Inhibition of 15hLO-1 activity was screened by utilizing arachidonic acid as a substrate. The extent of hydroperoxide product formation was measured by a secondary chromogenic reaction in which xylenol orange (XO, Sigma-Aldrich, cat. number 39,818-7) reacts with the ferric ions produced from the reaction between the hydroperoxide and ferrous ions. The Fe(III)-XO complex is characterized with red-shifted absorbance at 560 nm. A purified preparation of human 15hLO-1 was supplied by Professor Ted Holman, University of California, Santa Cruz.
Assay Protocol: Buffer: 25 mM Hepes pH 7.5, 0.01% Triton X-100. Reagents/Controls: Buffer in columns 3 and 4 as negative control (no enzyme). Substrate solution: 50 uM arachidonic acid (Sigma-Aldrich, St. Louis, MO) final concentration dispensed throughout the plate. Enzyme: 40 nM 15hLO-1 final concentration in columns 1, 2, 5-48. Column 1 is neutral (100% activity). Column 2 contained pin-transferred titration of NDGA (nordihidroguaiaretic acid, Sigma-Aldrich, N 5023, top concentration 10 mM in DMSO, then 1:2 dilution in duplicate). (Dilution factor: 23 nL into 4 uL.) Chromogenic detection reagent (divalent iron/xylenol orange, Fe-XO): 200 uM xylenol orange plus 300 uM ferrous ammonium sulfate prepared freshly in 50 mM sulfuric acid. Assay Steps: Three uL of enzyme were dispensed to 1536-well Greiner black clear bottom plates. Compounds and controls (23 nL) were transferred via Kalypsys PinTool. The plates were incubated for 15 min at room temperature, and then 1 uL of substrate solution was added to start the reaction. After room temperature incubation for 6 minutes, 4 uL of Fe-XO solution was added to each well followed by a short spin (1000 rpm, 15 sec) and the plates were then incubated for 30 min. The absorbance at 405 and 573 nm were measured using ViewLux (Perkin-Elmer) High-throughput CCD imager and absorbance protocol settings. The 573-to-405 absorbance ratio was used to compute reaction progress.
On the % scale 0 is the no-effect control and ±100 the full control effect; potency means the concentration at half of the fitted maximal effect.

Polyunsaturated fatty acid lipoxygenase ALOX15 (Homo sapiens), sequence (P16050 whole entry, looked up): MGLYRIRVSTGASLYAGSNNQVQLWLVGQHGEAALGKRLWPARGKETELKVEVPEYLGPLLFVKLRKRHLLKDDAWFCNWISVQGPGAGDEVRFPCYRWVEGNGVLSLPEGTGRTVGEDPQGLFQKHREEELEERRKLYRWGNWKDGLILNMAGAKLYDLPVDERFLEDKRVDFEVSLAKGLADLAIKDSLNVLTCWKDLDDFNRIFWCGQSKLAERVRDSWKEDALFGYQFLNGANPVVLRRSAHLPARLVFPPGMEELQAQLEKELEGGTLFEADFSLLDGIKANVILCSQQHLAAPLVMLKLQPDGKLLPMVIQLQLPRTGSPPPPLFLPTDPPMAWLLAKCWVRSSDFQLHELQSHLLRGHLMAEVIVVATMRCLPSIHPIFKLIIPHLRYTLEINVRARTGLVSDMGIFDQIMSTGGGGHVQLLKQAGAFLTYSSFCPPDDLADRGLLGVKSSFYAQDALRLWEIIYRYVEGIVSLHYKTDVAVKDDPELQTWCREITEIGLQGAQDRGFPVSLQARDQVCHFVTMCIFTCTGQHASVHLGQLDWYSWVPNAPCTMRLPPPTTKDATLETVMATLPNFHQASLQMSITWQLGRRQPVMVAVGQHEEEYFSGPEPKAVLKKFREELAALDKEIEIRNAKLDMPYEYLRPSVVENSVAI

Activity change, negative = inhibition, inactive:
Cc1ccc(-c2nc(CS(=O)CC(=O)N3CCN(c4ncccn4)CC3)c(C)o2)cc1 (stereo not given) -6.88%
CC1(C)OC2CC(=O)OC[C@@]23C1CC(=O)[C@]1(C)C3CC[C@@]2(C)C(c3ccoc3)OC(=O)C3O[C@@]321 (stereo not given in full) 2.09%
COc1ccccc1OCCNCC(O)COc1cccc2[nH]c3ccccc3c12 (stereo not given) -5.85%
CC(C)[C@@H](OCc1ccccc1)[C@H](C)/C=N\OC[C@@H](C)[C@H](OCc1ccccc1)C(C)C -0.92% [at 11.4 µM]
COc1ccc(/C=C/NC(=O)Cc2ccc(OC)c(OC)c2)cc1 4.24% [at 11.4 µM] and -3.82% [at 11.4 µM]
Cc1cnc(CNc2cc(-c3c(C)noc3C)ncn2)cn1 11%
COc1ccc(C(=O)NC(=O)CSc2nnc(-c3ccco3)n2-c2ccccc2)cc1 8.82%
COc1ccc(/C=C/NC(=O)c2ccc(OC)cc2)cc1 -5.84% [at 11.4 µM]
CO[C@H]1COC(=O)[C@H](Cc2ccccc2)NC(=O)C/C=C\[C@@H](C)[C@H](OC)COC(=O)C/C=C\[C@@H]1C 10.5% [at 11.4 µM]
CC(C)CN1CCc2nc(-c3ccccc3)c3c(c2C1)COC(C)C3 (stereo not given) -12.9% [at 11.4 µM]
CC(C)=CC1C(C(=O)O)C1(C)C (stereo not given) -4.04%
c1ccc(CSc2nnc(-c3ccco3)n2Cc2ccccc2)cc1 -5.84%
Nc1cc(=O)nc(SCc2ccccc2)n1Cc1ccco1 0.59%
Cc1cccc(C)c1NC(=O)CCCSc1nnc(-c2ccco2)n1-c1ccccc1 9.58%
COC(=O)C(C(=O)OC)[C@@H]1CCCC(=O)C1 14.4% [at 11.4 µM]
CC(C)=CCC/C(C)=C/CO/N=C1/C[C@@H](O)[C@@H](O)[C@@H]2[C@@H]3C(=O)N(C(C)(C)C)C(=O)[C@H]3CC[C@H]12 -9.71% [at 11.4 µM]
Cc1ccnc(N2CCC(C(=O)NC3CCCCCC3)CC2)n1 -1.73%
O=C(O)c1ccc(Cl)c(S(=O)(=O)Nc2ccccc2Cl)c1 -1.82%
CC(=O)N1CCC2(CC1)CCN(c1ccncc1)CC2 5.31%
CC(C)(O)CCC(O)[C@@](C)(O)C1CC[C@]2(O)C3=CC(=O)C4CC(O)C(O)C[C@]4(C)C3CC[C@]12C (stereo not given in full) 0.677%
COc1ccc(CCC(=O)c2c(O)cc(OC3OC(CO)C(O)C(O)C3O[C@@H]3OC(C)C(O)C(O)C3O)cc2O)cc1O (stereo not given in full) -1.92%

Potency, active:
COc1ccc2[nH]c(=O)c(CN(Cc3nnnn3CCc3ccccc3)CC3CCCO3)cc2c1 (stereo not given) 1.26 µM
Cc1cc(C)c2nc(N3CCCC3)c(C#N)cc2c1 2 µM
Cc1ccc(S(=O)(=O)C(C#N)c2nc3ccccc3nc2N2CCCC2)cc1C (stereo not given) 12.6 µM
O=C(CSc1nnc(-c2ccco2)n1-c1ccccc1)NCCc1ccccc1 6.31 µM
